Source: PubChem BioAssay
CYP2C9 activ = increases human cytochrome P450 2C9 activity | activation factor at 5 µM | 96,000 compounds, 1.4% hits | P11712 | recombinant CYP2C9, luciferin-H conversion, luminescence; stronger effect = higher value; factor 1 = untreated enzyme, 0 = blocked | AID 1024;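 active means activation factor of 2 or more for CYP2C9 at a 5 µM dose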
Target sequence (P11712 whole entry, looked up): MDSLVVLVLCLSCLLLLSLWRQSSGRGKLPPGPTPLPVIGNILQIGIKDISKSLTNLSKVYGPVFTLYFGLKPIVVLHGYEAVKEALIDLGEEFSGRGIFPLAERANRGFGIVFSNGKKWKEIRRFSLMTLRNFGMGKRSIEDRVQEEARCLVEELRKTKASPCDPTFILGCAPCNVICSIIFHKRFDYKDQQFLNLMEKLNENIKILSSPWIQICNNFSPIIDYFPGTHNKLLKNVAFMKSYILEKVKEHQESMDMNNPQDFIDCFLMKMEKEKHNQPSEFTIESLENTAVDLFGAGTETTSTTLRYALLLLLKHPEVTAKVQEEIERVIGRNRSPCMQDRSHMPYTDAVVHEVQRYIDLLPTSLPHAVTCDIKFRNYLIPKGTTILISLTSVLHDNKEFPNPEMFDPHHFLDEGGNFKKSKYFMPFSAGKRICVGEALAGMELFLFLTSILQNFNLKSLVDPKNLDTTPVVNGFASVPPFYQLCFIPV
CYP2C19 activ = activators of human cytochrome P450 2C19; P33261; recombinant CYP2C19, luciferin-H EGE luminescence; stronger effect = higher value; 0 = fully inhibited enzyme, 1 = untreated enzyme; activation factor at 5 µM; 96,000 tested, under 10 active;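 active means activation factor of at least 2 at 5 µM in the primary screen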
CYP2C19 inhib = inhibitors of human CYP2C19; P33261; CYP2C19 Supersomes, luciferin-H EGE luminescence, 30 min; inhibition, % at 5 µM; 96,000 compounds, 21% hits; AID 778;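 active means CYP2C19 inhibition above a set limit at 5 µM in the primary screen, cut at about 50% in these data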
CYP2C9 inh = human CYP2C9 inhibition. CYP2C9 Supersomes, luciferin-H conversion, luminescence. inhibition, % at 5 µM. 96,000 compounds, 20% hits;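 active means blocking of liver enzyme CYP2C9 beyond about 50% at 5 µM, limit read from the data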
PostGolgi yeast = growth inhibition of a yeast mutant, post-Golgi transport screen; post-Golgi transport phenotypic cell assay; inhibition, % at 10 µM; 98,000 compounds, 0.9% hits; AID 739;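 further: yeast cells grown in 1536-well plates; yeast grown about 18 h at 30C before absorbance read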
PostGolgi ctrl = inhibits growth of the yeast control strain; efflux-deficient yeast background strain, growth absorbance A615, 16 h; inhibition, % at 10 µM; 98,000 compounds, 5% hits; AID 738
Large screens that a line does not name were inactive. Shown are actives, neighbours in structure and some others; about 32% of the full set was active somewhere. Unless noted, no stated cut-off is given here; in the data, active means inhibition above about 30%; inactive means the rest.

Cc1ccc(-c2nnn(CC(=O)N(c3ccccc3)C(C(=O)NC3CCCC3)c3ccco3)n2)o1 (stereo unspecified)	none
CN(C)c1ccc(NC(=O)CN2C(=O)CC(c3ccccc3)=Nc3ccccc32)cc1	CYP2C9 inh 72.2
Cn1c(C(=O)N2CCCc3ccccc32)cc2c(=O)n3ccccc3nc21	CYP2C9 inh 65
COc1ccccc1-c1nnc(SCC(=O)O)n1C	none
O=C(CN1CCOCC1)NC1CC2CCC1C2 (stereo unspecified)	none
c1ccc(-c2nc3ccccc3o2)nc1	none
CCn1nccc1C(=O)Nc1ccc(Cl)cn1	CYP2C19 inhib 59
O=C(Nc1ccc(N2CCCC2)cc1)c1ccc(Br)o1	CYP2C19 inhib 60.9
Cc1ccc2cc(C#N)c(NCCNC(=O)C3CC3)nc2c1C	CYP2C9 inh 64.3
Cc1ccccc1NC(=O)CC1(c2ccc(N(C)C)cc2)C(=O)c2ccccc2C1=O	CYP2C19 inhib 56
CC(C)Cc1nc(S(=O)(=O)c2ccc(Cl)cc2)c(N2CCOCC2)o1	CYP2C19 inhib 57
O=C(O)CCCC(=O)N1CCN(c2cccc(Cl)c2)CC1	none
O=C(O)c1ccc(NC(=S)NC(NC(=O)c2ccco2)C(Cl)(Cl)Cl)cc1 (stereo unspecified)	none
Cc1cc(C)c(S(=O)(=O)N2CCN=C2c2ccccc2)cc1C	CYP2C19 inhib 60
CC(=O)C1=C(O)C(=O)N(CCCCCC(=O)O)C1c1ccc(N(C)C)cc1 (stereo unspecified)	none
COC(=O)c1c(NC(=O)C2CCC2)sc(C(=O)N(C)C)c1C	none
COc1ccccc1NC(=O)c1cccs1	none
CCC(CC)C(=O)NCc1ccccc1OC	none
CCN(CC)CCn1c2ccccc2c2nc(C)sc21	none
O=C1C2C3C=CC(C3)C2C(=O)N1/N=C/c1cc(Br)cc([N+](=O)[O-])c1O (stereo unspecified)	none
CC(C)c1ccc(O)c(NC(=O)c2cccnc2)c1	CYP2C19 inhib 70.5
O=c1nc(/C=C/c2cc([N+](=O)[O-])ccc2Cl)cc(C(F)(F)F)[nH]1	CYP2C9 inh 81
O=C(CSc1nnc(-c2cccnc2)n1Cc1ccco1)N1c2ccccc2Sc2ccccc21	none
Cc1noc(C(=O)N2CC3(C)CC2CC(C)(C)C3)c1Cl (stereo unspecified)	CYP2C19 inhib 82
O=C(CSc1nnc(-c2ccncc2)n1-c1ccc(Cl)cc1)NCc1cccs1	CYP2C19 inhib 96, CYP2C9 inh 77
COC(=O)c1cn(NC(=O)c2cc(OC)c(OC)c(OC)c2)c(=O)c2ccccc12	none
Cc1cc(N2C(=O)CCC2=O)ccc1NC(=O)c1cccs1	none
CN1CCc2c(sc3c2C(=O)NC(c2ccco2)N3)C1 (stereo unspecified)	none
COc1ccc(S(=O)(=O)N2CCC(C(=O)NCc3ccccn3)CC2)cc1OC	none
CCOC(=O)N1CCN(S(=O)(=O)c2ccc(C(=O)Nc3sc4c(c3C#N)CCC4)cc2)CC1	CYP2C9 inh 75
CC(C)COC(=O)Cn1cnc2ccc(Br)cc2c1=O	CYP2C19 inhib 91, CYP2C9 inh 56
CCOC(=O)c1sc(NC(=O)C2CCCO2)c(C(=O)OCC)c1C (stereo unspecified)	none (no result: PostGolgi yeast, PostGolgi ctrl)
CC(C)CNC(=S)NC1CC2CCC(C1)N2Cc1ccccc1 (stereo unspecified)	none (no result: CYP2C9 activ, CYP2C19 activ, CYP2C19 inhib, CYP2C9 inh)
COc1ccc(CSc2nnc(C)n2N)cc1	none
N#Cc1nc(-c2ccco2)oc1NCCc1ccccc1	CYP2C19 inhib 95.6, CYP2C9 inh 75.2
O=C(/C=C/N1CCOCC1)c1ccc(-c2ccccc2)cc1	CYP2C9 inh 89.0
Cc1ccc(-c2csc(NC(=O)CSc3nc(C)cc(=O)[nH]3)n2)cc1	CYP2C9 inh 82
COc1cccc2[nH]c3c(N4CCC(C)CC4)ncnc3c12	none
O=C(/C=C/c1ccccc1)NC(=S)Nc1ccc(N2CCOCC2)c(Cl)c1	none
CCOC(=O)C(NC(=O)c1ccccc1)(Nc1cc(C)on1)C(F)(F)F (stereo unspecified)	CYP2C19 inhib 62
O=c1c2ccccc2sn1-c1cc(S(=O)(=O)N2CCOCC2)ccc1N1CCOCC1	CYP2C19 inhib 66, CYP2C9 inh 54
COc1ccccc1-c1nn2c(-c3ccc(C(C)(C)C)cc3)nnc2s1	CYP2C9 inh 56 (no result: PostGolgi yeast, PostGolgi ctrl)
ONC=Nc1cccc2nonc12	none
Cc1cc(/C=N/n2cnnc2)c(C)n1-c1ccccc1	CYP2C19 inhib 100.0, CYP2C9 inh 72.6
Cc1ccc2[nH]c3c(=O)n(CCN4CCNCC4)cnc3c2c1	none
CCCCOC(=O)Nc1sc2c(c1C(=O)OC)CCC2	none (no result: PostGolgi yeast, PostGolgi ctrl)
Cc1ccc(NC2c3ccccc3C(=O)N2CCN2CCOCC2)cc1 (stereo unspecified)	CYP2C19 inhib 82
CCOC(=O)C1C(=O)CC(C)(O)C(C(=O)OCC)C1c1ccc(OCC)cc1 (stereo unspecified)	none
CC(=O)N1CCc2cc(S(=O)(=O)NCCC(=O)N3CCN(c4ccccn4)CC3)ccc21	PostGolgi ctrl 35
FC(F)(F)c1nc(N2CCCC2)ncc1-c1nnnn1-c1ccc(Cl)cc1	CYP2C19 inhib 89.6, PostGolgi ctrl 57.5
CC(C)(C)C1CCc2onc(C(=O)N3CCOCC3)c2C1 (stereo unspecified)	none
CCOC(=O)c1c(CN2CCOCC2)n(-c2ccccc2)c2cc(Br)c(OC)cc12	CYP2C19 inhib 52.5, CYP2C9 inh 78.5, PostGolgi ctrl 54.1
O=C(NCCc1c[nH]c2ccccc12)Nc1cccc2ccccc12	CYP2C19 inhib 86.1
COc1ccccc1NC(=O)c1cc(Cl)ccc1NC(=O)c1ccco1	none
CN(C)S(=O)(=O)Nc1ccc2c(c1)OCO2	CYP2C19 inhib 76
Cc1ccc(OCCC(=O)OCC(=O)Nc2ccc(Cl)cn2)cc1	none
COc1cc2c(cc1NC(=O)CSc1nc3ccccc3[nH]1)oc1ccccc12	PostGolgi ctrl 74
CCN(CC)CCNC(=O)c1ccc(CS(=O)(=O)c2ccc(Br)cc2)o1	none (no result: CYP2C9 activ, CYP2C19 activ, CYP2C19 inhib, CYP2C9 inh)
Cc1nc(SCc2ccc([N+](=O)[O-])cc2)nc2ccccc12	none
CC(=O)Nc1cccc(C(=O)OC(C(=O)c2ccc(C)c(C)c2)c2ccccc2)c1 (stereo unspecified)	none
CC(C)C(=O)NC(c1ccco1)c1ccc2cccnc2c1O (stereo unspecified)	PostGolgi ctrl 32
CC1=N/C(=C/c2ccc([N+](=O)[O-])cc2)C(=O)N1c1ccc(Cl)cc1Cl	none
CC1CC1C(=O)OCC(=O)NCc1ccc(Cl)cc1 (stereo unspecified)	CYP2C19 inhib 97.1, CYP2C9 inh 53.0
NS(=O)(=O)c1ccc(CCNC(=O)C2CCCN2C(=O)OCc2ccccc2)cc1 (stereo unspecified)	none
Cc1ccc(C(=O)OCC(=O)Nc2ccccc2)cc1NC(=O)c1ccco1	none
CC(=O)c1cccc(NC(=O)C2CCN(S(=O)(=O)c3c(C)n[nH]c3C)CC2)c1	CYP2C19 inhib 71.4
O=C(c1ccco1)N1CCN(S(=O)(=O)c2ccc(S(=O)(=O)NC3CC3)cc2)CC1	none
O=C(Nc1cccc(Cl)c1)ON=C1c2ccccc2-c2ccccc21	CYP2C9 inh 63
CS(=O)(=O)N(Cc1ccccc1)c1ccc(C(=O)NCc2cccnc2)cc1	CYP2C19 inhib 91, CYP2C9 inh 91
